Screening results: PubChem, several laboratories
Hits are enriched below; roughly 3.3% of the tested compounds scored in any of these assays.
C2C12 statin = protects C2C12 myotubes from simvastatin toxicity; ATP luminescence, 48 h; scaled: DMSO 0, geranylgeraniol control 100; rescue of ATP level, % at 7.49 µM; hit rate 0.78% among 330,000;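 active = mean ATP rescue above about 67%, or every replicate alone reaching that limit, limit read from the data, passing the limit was not always enough; inconclusive = no clear call, values can overlap the other calls; inactive = mean under the limit and some replicate under it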;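 also: myotubes were challenged with 10 µM simvastatin during compound exposure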
Wnt act = activators of Wnt/beta-catenin signaling; Wnt/beta-catenin reporter cell assay, activator, plate reader; activation, % at 9.35 µM; AID 743398; hit rate 1.2% among 300,000; in the data active = activation above about 30%, passing the limit was not always enough; inconclusive = no clear call, values can overlap the other calls;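 also: 0% = neutral control wells and 100% = positive control wells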
FXN GAA850 act = frataxin GAA850 promoter activation | HEK293 lucGAA850 FXN promoter luciferase reporter, 24 h; percent of 10 µM SAHA response | activation, % at 6 µM | hit rate 0.56% among 360,000;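 active = activation above the average of all compounds screened plus 3 SD, cutoff fixed separately per campaign, cut at about 7.5% in these data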;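 also: 0% = DMSO wells and 100% = 10 µM SAHA wells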
esBAF inh = blocks esBAF chromatin remodeling in mouse ES cells. reporter increase, % at 12.5 µM. hit rate 2% among 350,000. Bmi1-luciferase knock-in reporter, 24 h; 100% = twice the neutral-well signal; in the data active = activation above about 40%; inconclusive = no clear call, values can overlap the other calls;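 also: 0% = median of the plate's neutral control wells and 100% = double that signal; a rise in the Bmi1 reporter signal indicates esBAF inhibition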
MITF act = activators of MITF-driven TRPM1 promoter activity in SK-MEL-5 cells. SK-MEL-5 TRPM1-promoter luciferase, 24 h; % of positive control, neutral wells = 0. AID 588334. activation, % at 12.5 µM. hit rate 0.75% among 300,000;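 active = mean activation of at least 80% with every replicate also reaching 80%; inconclusive = mean reaches 80% but some replicate falls short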;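 also: 0% = neutral control wells and 100% = parthenolide positive control wells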
Starred values were filed as active, the others as inactive; ? = inconclusive; nt = no result given.

SMILES | C2C12 statin | Wnt act | FXN GAA850 act | esBAF inh | MITF act
CCCC#Cc1ccc2c(c1)O[C@H](CN(C)Cc1ccc3c(c1)OCO3)[C@H](C)CN([C@H](C)CO)S2(=O)=O | 0.2 | nt | nt | -12.2 | nt
CC(C)c1[nH]nc2c1C(C1C=CCCC1)C(C#N)=C(N)O2 (configuration not stated) | nt | 46.1* | 0.6 | nt | -10.3
COc1ccc2c(-c3cc4ccc(OCc5ccc(F)cc5)cc4oc3=O)cc(=O)oc2c1 | nt | nt | 0.1 | nt | -25.8
CCCNC(=O)Nc1ccc2c(c1)C(=O)N(C)C[C@@H](OC)[C@H](C)CN(Cc1ccc(-c3ccccn3)cc1)[C@@H](C)CO2 | 18.0 | nt | nt | 3.5 | nt
Cc1ccc2c(c1)sc1nc(=O)n(-c3ccc(Cl)c(Cl)c3)c(=O)n12 | -2.2 | -1.7 | -0.3 | 3.4 | 12.2
Cc1cccc(C)c1NC(=O)CNC(=O)Cc1c[nH]c2ccccc12 | -7.9 | -1.1 | 1.6 | 3.9 | -10.8
C#CNC(=O)C1(CC=C)CCNCC1 | 100.3* | -2.6 | 0.6 | 4.8 | 9.4
CCCCc1ccc(NC(=O)Nc2cccnc2)cc1 | -28.9 | 12.5 | 3.8 | 50.9* | 61.7
O=C(O)C[C@@H]1CC[C@@H](NC(=O)Nc2cc(F)ccc2F)[C@@H](CO)O1 | -0.1 | nt | nt | -3.7 | nt
Cc1c(C(Nc2ccccn2)c2ccccc2)c(=O)n(-c2ccccc2)n1C (configuration not stated) | 80.8* | -1.8 | 0.7 | 0.2 | 4.1
O=C(Oc1c(CN2CCOCC2)cc(Cl)c2cccnc12)c1ccccc1Br | 8.1 | -19.8 | 0.8 | -1.3 | -68.2
Cc1ccc(C(C(=O)NC2CCCC2)N(C(=O)CNC(=O)c2cccs2)c2cccnc2)o1 (configuration not stated) | -2.1 | -1.0 | 2.2 | 0.1 | -4.4
Fc1cccc(Cl)c1/C=N/Nc1ccccn1 | 30.3 | 16.8 | 6.4 | 55.7* | 35.2
CN(c1ccc(Cl)cc1)c1cc(=O)n(C)c2ccccc12 | 129.4* | nt | 2.5 | -1.4 | -27.8
CCCn1nc2cc(C(=O)NCCc3ccc(C)cc3)ccc2c1OCC | 1.6 | -1.5 | -0.3 | -2.3 | -10.1
COCCNC(=O)Nc1ccc2nc(-c3cccs3)c(-c3cccs3)nc2c1 | 125.0* | 5.2 | -1.1 | 0.1 | -0.8
O=C(N/N=C/C(Cl)=C\c1ccccc1)c1cccs1 | nt | 39.5* | 3.4 | nt | nt
CCC1(c2ccc(Cl)cc2)NC(=S)N(c2ccccc2)N1 (configuration not stated) | -0.6 | -1.7 | 2.8 | 10.9 | 4.2
Cc1cc(C)n2nc(Nc3ccccc3)cc2n1 | -1.7 | nt | 2.6 | 33.3 | 12.1
C[C@H](CO)N1C[C@H](C)[C@H](CN(C)C(=O)Nc2cccc3ccccc23)Oc2ccc(NC(=O)Nc3ccccc3)cc2CC1=O | -23.5 | nt | nt | 1.1 | nt
Cc1ccc(/C=C2\OC(=O)c3ccccc32)cc1 | nt | 22.0 | 4.4 | 73.4* | 31.7
O=C(CSc1nnc(CNc2ccc(F)cc2)n1Cc1ccccc1)N1CCOCC1 | 101.9* | -2.0 | 1.1 | 1.8 | -4.4
O=C(COc1ccccc1[N+](=O)[O-])Nc1ccc2c(c1)OCO2 | 6.1 | 15.9 | 7.5 | 57.9* | 60.6
Cc1cc(OCc2cc(C(=O)N(C)CCc3cnn(C)c3)no2)cc(C)c1Cl | -1.7 | 0.0 | 5.4 | 74.1* | 57.0
C[C@H](CO)N1C[C@H](C)[C@@H](CN(C)Cc2ccc(C(=O)Nc3ccccc3N)cc2)Oc2c(NC(=O)c3nc4ccccc4s3)cccc2C1=O | -2.5 | nt | nt | 6.8 | nt
SMILES | C2C12 statin | Wnt act | FXN GAA850 act | esBAF inh | MITF act
N/C(=N\OC(=O)c1ccccc1)c1ccn[nH]1 | 6.4 | 48.5* | 3.5 | 24.7 | 19.5
Cc1ccc(C(=O)NCC(=O)OCc2csc(-c3ccccc3)n2)cc1 | nt | 2.1 | 3.8 | nt | 2.7
CCC(=O)N1[C@@H]2c3ccc(-c4cccnc4)c(=O)n3C[C@H]1[C@H](CO)[C@H]2C(=O)NC1CCC1 | -5.5 | nt | nt | -2.1 | nt
CC(=O)N1CCN(c2ccc(NC(=O)c3cccc(F)c3)cc2)CC1 | 7.2 | 19.4 | 3.3 | 53.7* | nt
COc1ccc(-c2noc(CCCC(=O)NCCc3ccccc3)n2)cc1OC | 150.9* | -3.6 | -4.1 | -45.4 | 1.0
C#CCNC(=O)c1csc([C@@H]2O[C@H](CO)[C@@H](O)[C@H]2O)n1 | -1.6 | 0.3 | 0.5 | -9.3 | nt
COc1ccc(NC(=O)CSc2nnc(C3CCCCC3)o2)c(OC)c1 | 17.0 | 0.3 | -1.5 | -2.8 | 0.1
CC(C)(C)c1cc(NC(=O)Nc2ccccc2)no1 | -4.6 | 40.7* | 4.7 | 26.8 | 113.0*
COc1ccc(Cc2c(-c3ccccc3)nc3ccc(Cl)cn23)c(C)c1 | -9.2 | 16.6 | nt | 23.0 | nt
CNc1nn(-c2cccc(Cl)c2)nc1N | -10.7 | nt | 5.8 | 62.0* | 56.7
O=C(c1ccc2c(c1)OCO2)N1CC[C@@H]2[C@H]1c1cc(-c3ccc(F)cc3)ccc1N[C@@H]2CO | 5.9 | nt | nt | -5.0 | nt
CCCC(=O)Nc1sc2c(c1C#N)CCCCC2 | 3.1 | 1.9 | 0.8 | 85.1* | 51.3
Cc1ccc(S(=O)(=O)N(C)C[C@@H]2Oc3ccc(NC(=O)CCCCCC(=O)Nc4ccccc4N)cc3CC(=O)N([C@H](C)CO)C[C@@H]2C)cc1 | 12.2 | nt | nt | -3.4 | nt
O=C(C[C@H]1C[C@H]2c3cc(NC(=O)NC4CCCC4)ccc3O[C@H]2[C@H](CO)O1)NCc1ccc(Cl)cc1 | 3.9 | nt | nt | 2.6 | nt
COCc1cc(C)nc(SCC(=O)Nc2ccc(C)c(C)c2)c1C#N | 3.3 | -1.0 | 0.8 | 43.2* | 35.8
COC(=O)c1sc2nc3c(cc2c1N)CCCC3 | nt | 57.7* | 2.1 | nt | -6.6
O=C(Nc1ccc(Cl)cc1)Nc1cccc2nsnc12 | -11.6 | ? | 6.8 | 91.3* | 24.7
CC(=O)Nc1cc2nn(-c3ccccc3)nc2cc1C | -1.3 | 22.3 | 3.9 | 8.0 | 6.9
CCNC(=O)[C@@H]1[C@@H](CO)[C@@H]2Cn3c(cccc3=O)[C@@H]2N1CC1CCCCC1 | -8.6 | nt | nt | -1.5 | nt
Cc1nc2sc(C(=O)Nc3ccccc3)c(N)c2c(C)c1[N+](=O)[O-] | nt | 36.3* | 4.5 | nt | 44.7
N#C[C@H]1[C@@H](c2ccccc2)[C@H](CO)N1S(=O)(=O)c1ccc(-c2ccccc2)cc1 | -17.7 | nt | nt | 1.5 | nt
CC(=O)Nc1ccc2nc(NC(=O)c3ccc([N+](=O)[O-])o3)sc2c1 | 114.0* | 18.9 | 2.3 | 12.3 | nt
Cc1c(NC(=O)C(Sc2ccccc2)c2ccccc2)cccc1[N+](=O)[O-] (configuration not stated) | 111.9* | -2.5 | -1.7 | -9.8 | 16.4
COc1ccccc1CNc1nc2cc(-c3sccc3C)sc2c(=O)n1C | -2.6 | 37.7* | 4.1 | 65.8* | nt
COc1ccc(NC(=O)CCCc2ccccc2)cc1OC | 3.8 | 11.2 | 4.3 | 64.7* | nt
SMILES | C2C12 statin | Wnt act | FXN GAA850 act | esBAF inh | MITF act
CCOC(=O)NC(=O)/C(C#N)=C\Nc1sccc1C(=O)OC | nt | -1.3 | -1.2 | nt | -1.6
COc1ccc(CN(C)C[C@@H]2Oc3ccc(NC(=O)Cc4cn(C)c5ccccc45)cc3CC(=O)N([C@H](C)CO)C[C@H]2C)cc1 | 80.8* | nt | nt | 0.3 | nt
CCCc1nnc(N2C(=O)c3cccc4cccc(c34)C2=O)s1 | 85.2* | -5.4 | 1.4 | 5.3 | -4.8
COc1ccc(NC(=O)Nc2ccc3c(c2)C(=O)N([C@H](C)CO)C[C@H](C)[C@H](CN(C)CC2CC2)OCCCC[C@H](C)O3)cc1 | nt | nt | nt | 1.5 | nt
C[C@@H]1CN([C@H](C)CO)C(=O)c2cc(C#CC3CC3)cnc2O[C@@H]1CN(C)Cc1ccccc1C(=O)O | 7.0 | nt | nt | 0.0 | nt
Cc1nc(-c2ccccc2Cl)sc1C(=O)/C=C/N(C)C | 9.1 | 7.4 | 5.7 | 59.0* | 57.2
